Measurements taken from PubChem BioAssay AID1159580 (chemical genetic matrix, 2015).
Screen size: about 5,500 compounds; about 2,000 (36%) were called active. Not shown: some 18% with an inconclusive outcome. Rule as the data show it: active = normalized growth mostly below about 0.91 (no sharp cut-off); inconclusive = no clear call, values can overlap the other calls; inactive = mostly above about 0.92. The list shows a part of the results.

Assay: chemical genetic growth profiling, strain panel (AID 1159580);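 also: tested at 20 µM; growth read once vehicle control cultures reached saturation at 30 °C; 1 = growth at the plate median or of vehicle wells; lower values mean less growth of the strain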
Conditions: S. cerevisiae deletion strains, growth OD

Measured: normalized growth

COC(=O)c1c(-c2cc(OC)c(OC)c(OC)c2)c2ccnc(OCc3ncccn3)c2c(=O)n1Cc1ccnc(C)c1
inactive: locus YAL013W, strain DEP1, hits give low values 1 | locus YAL040C, strain CLN3, hits give low values 0.889 | locus YCL061C, strain MRC1 (second series), hits give low values 1.01 | locus YDR363W, strain ESC2, hits give low values 1.01 | locus YER002W, strain NOP16, hits give low values 1 | locus YGR078C, strain PAC10, hits give low values 1.01 | locus YMR263W, strain SAP30, hits give low values 1.01 | locus YMR307W, strain GAS1, hits give low values 1.01 | locus YNL153C, strain GIM3, hits give low values 1.01 | locus YNL175C, strain NOP13, hits give low values 1 | locus YNL197C, strain WHI3, hits give low values 0.989 | locus YNL224C, strain SQS1, hits give low values 0.993 | locus YNL322C, strain KRE1, hits give low values 1.01 | locus YOR083W, strain WHI5 (second series), hits give low values 0.999 | locus YPL055C, strain LGE1, hits give low values 1.01

CC(=O)c1c(O)cc(O)cc1O
inactive: locus YAL021C, strain ccr4, hits give low values 1.04 | locus YAL026C, strain drs2, hits give low values 0.987 | locus YAL030W, strain snc1, hits give low values 0.981 | locus YBL061C, strain skt5, hits give low values 0.985 | locus YBR009C, strain hhf1, hits give low values 1.02 | locus YBR023C, strain chs3, hits give low values 0.995 | locus YBR171W, strain sec66, hits give low values 0.964 | locus YBR231C, strain swc5, hits give low values 0.947 | locus YBR279W, strain paf1, hits give low values 0.991 | locus YCL011C, strain gbp2, hits give low values 0.978 | locus YCL016C, strain dcc1, hits give low values 1.03 | locus YCL061C, strain MRC1, hits give low values 1 | locus YCL069W, strain vba3, hits give low values 0.949 | locus YCR088W, strain abp1, hits give low values 0.967 | locus YDL005C, strain med2, hits give low values 0.97 | locus YDL040C, strain nat1, hits give low values 0.973 | locus YDR001C, strain nth1, hits give low values 0.981 | locus YDR069C, strain doa4, hits give low values 0.937 | locus YDR137W, strain rgp1, hits give low values 1.01 | locus YDR159W, strain sac3, hits give low values 0.967 | locus YDR195W, strain ref2 0.914 | locus YDR297W, strain sur2, hits give low values 0.982 | locus YDR334W, strain swr1, hits give low values 0.96 | locus YDR335W, strain msn5, hits give low values 0.973 | locus YDR392W, strain spt3, hits give low values 0.952 | locus YEL003W, strain gim4, hits give low values 0.979 | locus YEL037C, strain rad23, hits give low values 0.974 | locus YEL061C, strain CIN8 (second series), hits give low values 0.961 | locus YER015W, strain faa2, hits give low values 0.988 | locus YER016W, strain bim1, hits give low values 0.972 | locus YER111C, strain swi4, hits give low values 0.975 | locus YER155C, strain BEM2 (second series), hits give low values 0.969 | locus YFR010W, strain ubp6, hits give low values 0.948 | locus YGL167C, strain pmr1, hits give low values 0.992 | locus YGL173C, strain kem1, hits give low values 0.993 | locus YGL227W, strain vid30, hits give low values 0.968 | locus YGL240W, strain doc1, hits give low values 0.981 | locus YGL253W, strain hxk2, hits give low values 0.938 | locus YHR013C, strain ard1, hits give low values 0.985 | locus YHR027C, strain rpn1, hits give low values 0.997 | locus YHR030C, strain SLT2, hits give low values 0.986 | locus YHR079C, strain IRE1, hits give low values 0.974 | locus YHR142W, strain chs7, hits give low values 0.988 | locus YJL092W, strain hpr5, hits give low values 0.978 | locus YJL095W, strain BCK1 (second series), hits give low values 0.981 | locus YJL095W, strain BCK1, hits give low values 0.992 | locus YJL115W, strain asf1, hits give low values 0.999 | locus YJL129C, strain trk1, hits give low values 0.977 | locus YJL154C, strain vps35, hits give low values 0.973 | locus YJL164C, strain tpk1, hits give low values 1.02 | locus YJL166W, strain qcr8, hits give low values 0.989 | locus YJL187C, strain SWE1, hits give low values 0.99 | locus YJR066W, strain TOR1, hits give low values 0.952 | locus YKL160W, strain elf1, hits give low values 1.03 | locus YKR026C, strain gcn3, hits give low values 0.948 | locus YKR091W, strain srl3, hits give low values 0.988 | locus YLL001W, strain dnm1, hits give low values 0.978 | locus YLL026W, hits give low values 0.998 | locus YLL041C, strain sdh2, hits give low values 0.983 | locus YLR027C, strain aat2, hits give low values 0.993 | locus YLR113W, strain HOG1, hits give low values 0.97 | locus YLR221C, strain rsa3, hits give low values 0.955 | locus YLR258W, strain gsy2, hits give low values 0.989 | locus YLR262C, strain YPT6 (second series), hits give low values 1.06 | locus YLR320W, strain mms22, hits give low values 0.978 | locus YLR342W, strain FKS1, hits give low values 0.978 | locus YLR357W, strain rsc2, hits give low values 0.982 | locus YLR370C, strain arc18, hits give low values 0.961 | locus YLR384C, strain iki3, hits give low values 0.973 | locus YML120C, strain ndi1, hits give low values 0.998 | locus YMR058W, strain fet3, hits give low values 0.975 | locus YMR125W, strain sto1, hits give low values 0.958 | locus YMR129W, hits give low values 0.978 | locus YMR205C, strain PFK2, hits give low values 1.03 | locus YMR231W, strain pep5, hits give low values 0.968 | locus YNL071W, strain lat1, hits give low values 0.984 | locus YNL183C, strain NPR1, hits give low values 0.938 | locus YNL209W, strain ssb2, hits give low values 0.997 | locus YNL248C, strain rpa49, hits give low values 1.01 | locus YNL322C, strain KRE1 (second series), hits give low values 0.99 | locus YNR049C, strain mso1, hits give low values 0.978 | locus YOR001W, strain rrp6, hits give low values 0.922 | locus YOR070C, strain gyp1, hits give low values 0.988 | locus YOR080W, strain dia2, hits give low values 0.962 | locus YOR083W, strain WHI5, hits give low values 1.03 | locus YOR106W, strain vam3, hits give low values 1.04 | locus YOR231W, strain MKK1, hits give low values 0.982 | locus YOR265W, strain rbl2, hits give low values 0.976 | locus YOR270C, strain vph1, hits give low values 1.01 | locus YOR290C, strain snf2, hits give low values 1.03 | locus YPL051W, strain arl3, hits give low values 0.965 | locus YPL078C, strain atp4, hits give low values 1.03 | locus YPL106C, strain sse1, hits give low values 0.958 | locus YPL240C, strain hsp82, hits give low values 0.979 | locus YPL256C, strain CLN2, hits give low values 0.973
